Measurements reported in PubChem BioAssay.
Some of the results follow. Activity calls are given as the source filed them.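 Rule for the calls, unless noted: active = average inhibition above a cutoff equal to the mean inhibition of all tested compounds plus one SD (cut at about 70% in these data); inactive = the rest.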

molecular target: Nuclear receptor coactivator 3 (Homo sapiens) (UniProt Q9Y6Q9); test: SRC3 coactivator transcriptional activity inhibitors, confirmation, cell-based, luminescence, quadruplicate (AID 588792;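 active = mean inhibition over 43.08%, the solvent-only control mean plus 3 SD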;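 note: 0% = DMSO treated cells and 100% = gossypol at 36 µM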); details: HEK293 GAL4-SRC3 luciferase reporter, at 3.6 µM, hits give high values
Sequence (Q9Y6Q9 whole entry, looked up, the tested form may be a part): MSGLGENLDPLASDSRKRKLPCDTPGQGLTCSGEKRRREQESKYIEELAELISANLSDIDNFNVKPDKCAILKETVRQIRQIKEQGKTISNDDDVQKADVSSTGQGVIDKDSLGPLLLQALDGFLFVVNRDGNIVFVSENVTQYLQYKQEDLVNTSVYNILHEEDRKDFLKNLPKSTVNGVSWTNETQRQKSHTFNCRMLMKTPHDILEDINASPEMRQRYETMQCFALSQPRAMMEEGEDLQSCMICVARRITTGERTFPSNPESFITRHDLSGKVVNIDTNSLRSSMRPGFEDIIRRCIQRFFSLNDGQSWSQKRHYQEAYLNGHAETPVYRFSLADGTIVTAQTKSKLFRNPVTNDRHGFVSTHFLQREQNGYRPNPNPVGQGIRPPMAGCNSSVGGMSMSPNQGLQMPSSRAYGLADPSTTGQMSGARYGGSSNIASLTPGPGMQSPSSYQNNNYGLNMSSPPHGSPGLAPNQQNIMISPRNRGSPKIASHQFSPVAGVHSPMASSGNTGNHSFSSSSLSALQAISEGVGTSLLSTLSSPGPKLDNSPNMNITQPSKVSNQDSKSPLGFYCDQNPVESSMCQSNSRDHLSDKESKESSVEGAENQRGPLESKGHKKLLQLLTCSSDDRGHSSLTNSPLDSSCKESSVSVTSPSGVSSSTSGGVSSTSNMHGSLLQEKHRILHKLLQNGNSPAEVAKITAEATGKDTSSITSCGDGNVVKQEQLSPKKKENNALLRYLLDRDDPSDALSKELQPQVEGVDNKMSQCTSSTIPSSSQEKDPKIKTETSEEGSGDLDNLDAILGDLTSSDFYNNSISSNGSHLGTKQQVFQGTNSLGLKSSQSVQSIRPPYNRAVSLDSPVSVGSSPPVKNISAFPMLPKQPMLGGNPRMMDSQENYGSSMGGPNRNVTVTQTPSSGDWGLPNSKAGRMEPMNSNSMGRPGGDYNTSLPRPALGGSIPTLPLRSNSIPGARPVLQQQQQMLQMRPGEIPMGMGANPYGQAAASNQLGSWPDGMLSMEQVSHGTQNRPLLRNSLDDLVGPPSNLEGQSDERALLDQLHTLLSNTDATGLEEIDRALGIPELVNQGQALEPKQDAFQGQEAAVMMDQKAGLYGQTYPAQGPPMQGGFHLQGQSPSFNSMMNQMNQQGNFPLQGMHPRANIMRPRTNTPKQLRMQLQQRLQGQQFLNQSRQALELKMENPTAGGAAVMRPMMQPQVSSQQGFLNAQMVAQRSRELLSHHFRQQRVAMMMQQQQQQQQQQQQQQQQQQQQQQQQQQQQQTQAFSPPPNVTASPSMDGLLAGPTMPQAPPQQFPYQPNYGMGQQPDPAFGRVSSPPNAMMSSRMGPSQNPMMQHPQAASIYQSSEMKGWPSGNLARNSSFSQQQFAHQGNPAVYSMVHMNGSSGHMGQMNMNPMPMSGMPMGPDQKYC

| Structure (SMILES) | inhibition |
| --- | --- |
| C[C@@H]1C[C@@H]2O[C@H]2/C=C\C=C\C(=O)Cc2c(Cl)c(O)cc(O)c2C(=O)O1 | 62.2% (active) |
| CN(c1ccc2nc3ccccc3c(=O)n2n1)C1CCCCC1 | 59.8% (active) |
| CC1CC2=C(CC1/C=N/NC(N)=S)C(C)(C)CCC2 (stereo unspecified) | 50.9% (active) |

tested on: transactivating tegument protein VP16 (Human herpesvirus 1), Gal4-VP16 luciferase reporter; test: VP16 transactivation inhibitors, counter-screen for SRC3 inhibitor project, cell-based, luminescence, high throughput (AID 588794; in the data active = inhibition above about 30%); details: mammalian cells, VP16-driven luciferase reporter luminescence; at 3.6 µM; hits give high values

| Structure (SMILES) | inhibition |
| --- | --- |
| C[C@@H]1C[C@@H]2O[C@H]2/C=C\C=C\C(=O)Cc2c(Cl)c(O)cc(O)c2C(=O)O1 | 74.4% (active) |
| CN(c1ccc2nc3ccccc3c(=O)n2n1)C1CCCCC1 | 48.9% (active) |
| CC1CC2=C(CC1/C=N/NC(N)=S)C(C)(C)CCC2 (stereo unspecified) | 30.1% (active) |

molecular target: Nuclear receptor coactivator 1 (Homo sapiens) (UniProt Q15788); test: SRC1 coactivator transcriptional activity inhibitors, confirmation, cell-based, luminescence, quadruplicate (AID 588820;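 active = mean inhibition above 46.68%, the untreated control wells mean plus 3 SD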;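 note: 0% = DMSO wells and 100% = gossypol 36 µM treated wells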); details: HEK293 GAL4-SRC1 luciferase reporter, at 3.6 µM, hits give high values
Sequence (Q15788 whole entry, looked up, the tested form may be a part): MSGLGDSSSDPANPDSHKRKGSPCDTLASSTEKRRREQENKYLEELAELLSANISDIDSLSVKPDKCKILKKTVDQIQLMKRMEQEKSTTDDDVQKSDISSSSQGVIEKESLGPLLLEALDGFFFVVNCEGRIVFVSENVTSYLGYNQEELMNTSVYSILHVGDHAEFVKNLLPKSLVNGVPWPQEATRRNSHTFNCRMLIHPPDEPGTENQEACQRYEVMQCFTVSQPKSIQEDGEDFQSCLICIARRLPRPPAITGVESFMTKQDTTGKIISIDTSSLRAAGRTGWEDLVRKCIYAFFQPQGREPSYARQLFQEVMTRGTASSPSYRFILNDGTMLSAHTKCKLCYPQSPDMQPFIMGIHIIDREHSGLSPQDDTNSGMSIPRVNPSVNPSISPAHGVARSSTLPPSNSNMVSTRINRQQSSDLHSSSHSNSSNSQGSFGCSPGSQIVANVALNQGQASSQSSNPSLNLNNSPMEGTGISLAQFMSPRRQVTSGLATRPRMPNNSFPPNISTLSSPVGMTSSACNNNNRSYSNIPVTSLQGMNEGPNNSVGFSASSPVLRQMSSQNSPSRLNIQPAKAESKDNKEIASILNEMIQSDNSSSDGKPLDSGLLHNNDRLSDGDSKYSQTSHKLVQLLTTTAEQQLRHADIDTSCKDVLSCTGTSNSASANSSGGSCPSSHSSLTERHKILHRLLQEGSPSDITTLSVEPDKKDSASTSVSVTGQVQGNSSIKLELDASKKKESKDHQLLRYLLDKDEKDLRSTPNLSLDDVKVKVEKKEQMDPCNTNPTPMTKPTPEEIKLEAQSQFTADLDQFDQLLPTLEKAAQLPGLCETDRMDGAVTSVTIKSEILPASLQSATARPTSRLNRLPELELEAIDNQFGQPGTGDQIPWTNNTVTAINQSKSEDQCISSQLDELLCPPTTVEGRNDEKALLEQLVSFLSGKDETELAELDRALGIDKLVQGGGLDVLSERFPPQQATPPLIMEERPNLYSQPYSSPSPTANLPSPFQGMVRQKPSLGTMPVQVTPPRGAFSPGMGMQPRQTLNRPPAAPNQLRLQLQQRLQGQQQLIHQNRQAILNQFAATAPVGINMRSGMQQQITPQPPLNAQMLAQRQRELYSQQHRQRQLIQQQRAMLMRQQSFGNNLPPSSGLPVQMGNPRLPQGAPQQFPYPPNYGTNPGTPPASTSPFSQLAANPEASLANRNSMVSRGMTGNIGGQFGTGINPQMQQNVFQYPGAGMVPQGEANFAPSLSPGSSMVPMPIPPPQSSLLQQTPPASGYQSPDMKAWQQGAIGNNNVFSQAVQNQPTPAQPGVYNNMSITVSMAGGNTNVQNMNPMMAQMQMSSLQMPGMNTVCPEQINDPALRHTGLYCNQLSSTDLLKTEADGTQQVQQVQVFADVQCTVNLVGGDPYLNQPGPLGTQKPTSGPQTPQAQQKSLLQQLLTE

| Structure (SMILES) | inhibition |
| --- | --- |
| C[C@@H]1C[C@@H]2O[C@H]2/C=C\C=C\C(=O)Cc2c(Cl)c(O)cc(O)c2C(=O)O1 | -17.6% (inactive) |
| CN(c1ccc2nc3ccccc3c(=O)n2n1)C1CCCCC1 | -5.95% (inactive) |
| CC1CC2=C(CC1/C=N/NC(N)=S)C(C)(C)CCC2 (stereo unspecified) | 32.9% (inactive) |

tested on: not listed separately; test: VP16 transactivation inhibitors, counter-screen for SRC1 inhibitor project, cell-based, luminescence, high throughput (AID 588824; in the data active = inhibition above about 25%); details: cell-based VP16 transactivation luciferase luminescence; at 3.6 µM; hits give high values

| Structure (SMILES) | inhibition |
| --- | --- |
| C[C@@H]1C[C@@H]2O[C@H]2/C=C\C=C\C(=O)Cc2c(Cl)c(O)cc(O)c2C(=O)O1 | 72% (active) |
| CN(c1ccc2nc3ccccc3c(=O)n2n1)C1CCCCC1 | 23.2% (inactive) |
| CC1CC2=C(CC1/C=N/NC(N)=S)C(C)(C)CCC2 (stereo unspecified) | 33.7% (active) |

molecular target: Receptor-interacting serine/threonine-protein kinase 2 (Homo sapiens) (UniProt O43353); test: NOD2-RIPK2 binding disruptors, retest, confirmation, fluorescence, CHO cells, BLA complementation, triplicate (AID 624370;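 active = mean inhibition across replicates above a set limit taken from the earlier primary screen, cut at about 21% in these data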;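 note: 0% = DMSO-only wells and the high end = clavulanate BLA-blocked wells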); details: CCF4 FRET, at 4.98 µM, hits give high values
Sequence (O43353 whole entry, looked up): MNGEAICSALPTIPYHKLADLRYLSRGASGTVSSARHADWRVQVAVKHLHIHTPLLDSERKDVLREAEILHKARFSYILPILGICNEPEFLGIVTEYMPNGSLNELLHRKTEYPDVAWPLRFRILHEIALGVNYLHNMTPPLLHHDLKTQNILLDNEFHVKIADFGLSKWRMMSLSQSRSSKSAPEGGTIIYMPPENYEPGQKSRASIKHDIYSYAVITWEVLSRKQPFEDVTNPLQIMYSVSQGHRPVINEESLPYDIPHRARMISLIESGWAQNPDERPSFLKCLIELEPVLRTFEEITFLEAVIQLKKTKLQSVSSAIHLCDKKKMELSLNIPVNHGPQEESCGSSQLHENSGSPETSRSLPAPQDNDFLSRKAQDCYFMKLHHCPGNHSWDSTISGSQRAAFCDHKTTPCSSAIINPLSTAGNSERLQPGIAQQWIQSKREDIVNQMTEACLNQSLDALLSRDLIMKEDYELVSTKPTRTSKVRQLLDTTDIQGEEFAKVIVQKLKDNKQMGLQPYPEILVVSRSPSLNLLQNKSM

| Structure (SMILES) | inhibition |
| --- | --- |
| O=C(Nc1ccccc1)c1nnsc1S(=O)(=O)c1ccc(Cl)cc1 | 65.2% (active) |
| O=C(/C=C/c1ccc(Cl)c([N+](=O)[O-])c1)c1ccc(O)cc1 | 31.7% (active) |
| CC1CC(C)CN(S(=O)(=O)c2cccc(C(=O)N3C(=O)c4cccc(N)c4C3=O)c2)C1 (stereo unspecified) | 34.1% (active) |
| O=C1C=C(c2ccc(Cl)cc2)C(=O)N1Nc1ccccc1 | 90.3% (active) |

tested on: not listed separately; test: beta-lactamase reporter inhibitors in CHO cells, confirmation, artefact control for NOD2-RIPK2 interaction inhibitor project, cell-based, CHO-K1 CMV-bla, CCF4 FRET, fluorescence (AID 624371;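 active = mean inhibition above the low-control mean inhibition plus three low-control SD, cut at about 11% in these data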;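 note: 0% = DMSO only wells and 100% = clavulanate high control wells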); details: CCF4 FRET ratio, counterscreen, at 4.98 µM, hits give high values

| Structure (SMILES) | inhibition |
| --- | --- |
| O=C(Nc1ccccc1)c1nnsc1S(=O)(=O)c1ccc(Cl)cc1 | 10.3% (inactive) |
| O=C(/C=C/c1ccc(Cl)c([N+](=O)[O-])c1)c1ccc(O)cc1 | -1.48% (inactive) |
| CC1CC(C)CN(S(=O)(=O)c2cccc(C(=O)N3C(=O)c4cccc(N)c4C3=O)c2)C1 (stereo unspecified) | 33.2% (active) |
| O=C1C=C(c2ccc(Cl)cc2)C(=O)N1Nc1ccccc1 | 14.8% (active) |

molecular target: Photoreceptor-specific nuclear receptor (Homo sapiens) (UniProt Q9Y5X4); test: NR2E3 agonist confirmation in cells, cell-based, luminescence, CHO-S two-hybrid (AID 624378); details: CHO-S mammalian two-hybrid NR2E3-NCOR, luciferase luminescence; at 3.98 µM; hits give high values;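 note: 0% = DMSO in NR2E3 cells and 100% = DMSO in cells lacking NR2E3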
Sequence (Q9Y5X4 whole entry, looked up): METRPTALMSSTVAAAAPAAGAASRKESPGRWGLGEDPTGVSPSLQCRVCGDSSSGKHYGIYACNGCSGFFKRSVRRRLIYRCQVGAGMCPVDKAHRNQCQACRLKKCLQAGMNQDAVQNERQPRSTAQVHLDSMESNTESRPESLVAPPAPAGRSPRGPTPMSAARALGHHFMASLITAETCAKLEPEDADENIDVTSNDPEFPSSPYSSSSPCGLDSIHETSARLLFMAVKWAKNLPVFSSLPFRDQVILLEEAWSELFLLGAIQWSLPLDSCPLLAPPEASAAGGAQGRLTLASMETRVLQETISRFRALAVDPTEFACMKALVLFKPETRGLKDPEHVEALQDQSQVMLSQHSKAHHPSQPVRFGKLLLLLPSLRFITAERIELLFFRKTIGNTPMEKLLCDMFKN

| Structure (SMILES) | inhibition |
| --- | --- |
| CCNC(=O)CCc1nc(-c2ccc(C(C)(C)C)cc2)no1 | 73.5% (active) |
| COc1cccc(/C=N/Nc2ncc(C(F)(F)F)cc2Cl)c1O | 83% (active) |
| CN(c1ccc2nc3ccccc3c(=O)n2n1)C1CCCCC1 | 43.9% (inactive) |
| Cn1nccc1C(=O)NC1CCCc2c1cnn2-c1ccc(F)cc1F (stereo unspecified) | 96.4% (active) |
| COc1ccc(C(=O)Nc2ccccc2C(=O)N/N=C/c2ccc(O)c(OC)c2)cc1 | 42.1% (inactive) |
| COc1cc(NC(=O)c2ccccc2NS(=O)(=O)c2ccc(Cl)s2)cc(OC)c1 | 99.6% (active) |
